Values joined by “and” are separate entries in the source; they are usually repeats but may differ in a detail not shown here. Equal values may be shown once. Records with an inconclusive call do not appear. Where a call stands in place of a potency, no number is given. Some structures have more than one record in an assay (separate samples or runs), and their calls can disagree. Active and inactive are the calls of the source. Unless noted, the call rests on the fitted dose curve.
Legend:
[1] = Nuclear factor erythroid 2-related factor 2/antioxidant responsive element (Nrf2/ARE) small molecule agonists: qHTS cell viability counter screen in human keratinocytes (AID 1919968; active means well fitted curve in the direction sought with a large enough effect in the repeat runs; an effect the other way counts as inactive or inconclusive; further: nearly all actives have a fitted effect of over 55% in size)
Method in brief: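 Measured as CellTiter-Fluor fluorescence, this readout tracks cytotoxicity in the same wells as the ARE-luciferase screen. HaCaT reporter cells (1,500/well) received compounds after a 5 h pre-incubation and were exposed for 23 h.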

[2] = Nuclear factor erythroid 2-related factor 2/antioxidant responsive element (Nrf2/ARE) small molecule agonists: luciferase reporter gene qHTS assay in human keratinocytes (AID 1919969); further: nearly all actives have a fitted effect of over 35% in size; further: potency means the concentration at half of the fitted maximal effect
[3] = molecular target: Gonadotropin-releasing hormone receptor (Homo sapiens) (UniProt P30968); assay: Human gonadotropin-releasing hormone receptor (GnRHR) small molecule agonists, calcium flux assay in GnRHR-HEK293 cells (AID 1920063); further: nearly all actives have a fitted effect of over 35% in size
Method in brief: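 Fluorescence kinetics (480 nm excitation, 540 nm emission; 3 min, 1 s steps) report calcium mobilisation in human GnRHR-HEK293 cells in agonist mode. Dye incubation: 1 h, 37 C.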

[4] = molecular target: KiSS-1 receptor (Homo sapiens) (UniProt Q969F8); assay: Human kisspeptin (KISS1R) small molecule agonists, calcium flux assay in KISS1R-HEK293 cells (AID 1920064; active means well fitted curve in the direction sought with a large enough effect in the repeat runs; an effect the other way counts as inactive or inconclusive)
Method in brief: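 Measures KISS1R agonism through calcium-sensitive dye fluorescence in stably transfected HEK293 cells, read for 3 min after pin-tool compound delivery; 15-point titrations in triplicate.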

[5] = G protein-coupled receptor (GPCR) small molecule agonists, calcium flux assay: HEK293 wild type cell line counter screen (AID 1920065)
Method in brief: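 Readout: fluorescence at 480 nm excitation/540 nm emission, sampled at 1 s intervals for 3 min. Cells had been cultured 18 h, then dye-loaded 1 h at 37 C before compound or ATP addition.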

[6] = p53 small molecule agonists, cell-based qHTS assay with human liver microsomes: qHTS cell viability counter screen (AID 1963579); further: nearly all actives have a fitted effect of over 45% in size; further: potency means the concentration at half of the fitted maximal effect
Method in brief: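 Cytotoxicity counter screen: p53RE-bla, 4,000 cells/well; 5 h settle, 37 C/5% CO2; cpd + HLM 0.5 mg/mL + NADPH 0.5 mg/mL (final); 16 h, 37 C; CellTiter-Glo, 30 min RT, luminescence.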

[7] = p53 small molecule agonists, cell-based qHTS assay: qHTS cell viability counter screen (AID 1963581); further: nearly all actives have a fitted effect of over 45% in size
Method in brief: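 In the same plates used for the p53 bla reporter, HCT-116 cells given compounds for 16 h at 37 C received CellTiter-Glo; luminescence was recorded 30 min later at room temperature.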

[8] = molecular target: Muscarinic acetylcholine receptor M1 (Homo sapiens) (UniProt P11229); assay: Cholinergic receptor muscarinic 1 (CHRM1) small molecule agonists, cell-based qHTS assay (AID 1963589); further: nearly all actives have a fitted effect of over 35% in size; further: potency means the concentration at half of the fitted maximal effect
Method in brief: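 Each compound was tested at 15 concentrations across three independent runs on dye-loaded CHO cells stably expressing human CHRM1, reading intracellular calcium fluorescence kinetically at 1 sec intervals.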

[9] = cAMP Responsive Elements (CRE) small molecule agonists, cell-based qHTS assay (AID 1963590)
Method in brief: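 Cell line: CRE-bla HEK 293T; medium DMEM/10% dialyzed FBS/0.1 mM NEAA/1 mM pyruvate/25 mM HEPES; 3 h compound exposure; beta-lactamase FRET readout after 2 h substrate loading at RT.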

[10] = cAMP Responsive Elements (CRE) small molecule antagonists, cell-based qHTS assay (AID 1963591; active means well fitted inhibition curve with a large enough effect in the signal ratio in the repeat runs, not every such curve was filed as active; the % refers to the signal ratio)
Method in brief: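 Inhibition of NKH477-driven (0.25 uM final) CRE-beta-lactamase signal in HEK293T cells, 3 h compound exposure at 37 °C, detected by FRET substrate fluorescence.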

[11] = molecular target: Beta-2 adrenergic receptor (Homo sapiens) (UniProt P07550); assay: Adrenergic beta2 receptor (ADRB2) small molecule antagonists, cell-based qHTS assay (AID 1963592); further: series mostly up to about 92 µM; nearly all actives have a fitted effect of over 50% in size
Method in brief: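 Cells (CHO, stable ADRB2 overexpression) incubated 18-20hr at 37C; compounds added from DMSO; agonist mix (1nM isoproterenol, 100uM IBMX, 25uM Ro-20-1724) added; 0.5hr RT; d2-cAMP and anti-cAMP-cryptate added; 1hr RT; 665/615 nm read.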

[12] = molecular target: Beta-2 adrenergic receptor (Homo sapiens) (UniProt P07550); assay: Adrenergic beta2 receptor (ADRB2) small molecule agonists, cell-based qHTS assay (AID 1963593);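 further: CHO cells stably overexpressing human ADRB2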
Method in brief: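 CHO cells stably over-expressing ADRB2 were plated overnight at 37C, then dosed with compounds plus a stimulation mix containing 100uM IBMX and 25uM Ro-20-1724 for 0.5hr at room temperature. cAMP was measured by HTRF competition, 1hr.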

[13] = molecular target: D(2) dopamine receptor (Homo sapiens) (UniProt P14416); assay: Dopamine D2 receptor (DRD2) small molecule agonists, cell-based qHTS assay (AID 1963594); further: nearly all actives have a fitted effect of over 35% in size
Method in brief: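 HEK293 cells stably expressing DRD2 were cultured 24 h at 37 C, then given Ro20-1724 (0.1 mM final) and compounds for 10 min at room temperature. NKH477 (200nM) was then added for 30 min. cAMP was read by HTRF.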

[14] = molecular target: D(2) dopamine receptor (Homo sapiens) (UniProt P14416); assay: Dopamine D2 receptor (DRD2) small molecule antagonists, cell-based qHTS assay (AID 1963595; active means well fitted inhibition curve with a large enough effect in the signal ratio in the repeat runs, with a control signal flat; the % refers to the signal ratio)
Method in brief: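 HTRF cAMP read-out at 665 and 620 nm emission (340 nm excitation). Antagonist mode: compounds were tested against 12 nM quinpirole in DRD2-HEK293 cells, with 200 nM NKH477 raising cAMP and 0.1 mM Ro20-1724 blocking its breakdown.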

[15] = p53 small molecule agonists, cell-based qHTS assay with rat liver microsomes (AID 1963578)
Method in brief: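 Cells carrying a p53 response element–beta-lactamase reporter were plated and rested 5 h, then dosed with compound in DMSO plus rat liver microsomes and NADPH, each at 0.5 mg/mL final. After 16 h at 37 C, LiveBLAzer substrate was added for 2 h.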

[16] = p53 small molecule agonists, cell-based qHTS assay with rat liver microsomes: qHTS cell viability counter screen (AID 1963580); further: nearly all actives have a fitted effect of over 45% in size
Method in brief: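 In HCT-116 cells carrying a p53 response element-bla reporter, compounds were metabolically activated in situ by rat liver microsomes with NADPH over 16 h. Cell ATP content then served as the cytotoxicity measure.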

[17] = p53 small molecule agonists, cell-based qHTS assay (AID 1963582; active means well fitted activation curve with a large enough effect in the signal ratio in the repeat runs, not every such curve was filed as active; the % refers to the signal ratio)
Method in brief: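 Compounds are pin-transferred in DMSO onto p53RE-bla cells and incubated 16 h at 37 C. The B/G FRET beta-lactamase substrate is then applied for 2 h at RT and fluorescence recorded.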

[18] = molecular target: 5-hydroxytryptamine receptor 2A (Homo sapiens) (UniProt P28223); assay: 5-hydroxytryptamine receptor 2A (HTR2A) small molecule antagonists, cell-based qHTS assay (AID 1963586); further: nearly all actives have a fitted effect of over 45% in size
Method in brief: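 Antagonist-mode intracellular calcium assay: DOI (4 nM) added after 5 min compound pre-incubation at room temperature to dye-loaded HTR2A-CHO cells. Fluorescence followed for 3 min, sampled every second.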

[19] = molecular target: 5-hydroxytryptamine receptor 2A (Homo sapiens) (UniProt P28223); assay: 5-hydroxytryptamine receptor 2A (HTR2A) small molecule agonists, cell-based qHTS assay (AID 1963587); further: nearly all actives have a fitted effect of over 30% in size
Method in brief: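 HTR2A-CHO cells, plated 18 h at 37 C/5% CO2, dye-loaded 1 h at 37 C; compounds in DMSO added by pin tool (agonist mode). Intracellular calcium flux read as kinetic fluorescence on FDSS over 2 min at 1 s intervals.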

[20] = molecular target: Muscarinic acetylcholine receptor M1 (Homo sapiens) (UniProt P11229); assay: Cholinergic receptor muscarinic 1 (CHRM1) small molecule antagonists, cell-based qHTS assay (AID 1963588); further: nearly all actives have a fitted effect of over 40% in size
Method in brief: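 CHRM1-CHO calcium-flux assay, antagonist mode. Cells were seeded 18 h, dye-loaded 1 h at 37 C and given compound for 5 min at RT, then acetylcholine was added at 50nM. FDSS fluorescence was read 3 min; 15 concentrations, three runs.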

5-hydroxytryptamine receptor 2A (Homo sapiens), sequence (P28223 whole entry, looked up): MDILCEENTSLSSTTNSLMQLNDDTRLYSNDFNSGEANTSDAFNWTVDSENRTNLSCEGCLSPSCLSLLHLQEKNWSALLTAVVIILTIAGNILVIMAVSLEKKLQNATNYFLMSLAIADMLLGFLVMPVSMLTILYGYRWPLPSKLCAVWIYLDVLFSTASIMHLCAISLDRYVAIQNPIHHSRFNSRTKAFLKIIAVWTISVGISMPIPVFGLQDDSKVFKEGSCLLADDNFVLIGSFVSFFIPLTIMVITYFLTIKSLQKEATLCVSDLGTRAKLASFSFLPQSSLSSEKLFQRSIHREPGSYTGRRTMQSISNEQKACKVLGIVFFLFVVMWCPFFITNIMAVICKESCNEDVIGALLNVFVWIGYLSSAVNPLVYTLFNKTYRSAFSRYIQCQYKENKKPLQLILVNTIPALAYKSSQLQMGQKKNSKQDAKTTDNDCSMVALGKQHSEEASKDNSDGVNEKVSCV
Gonadotropin-releasing hormone receptor (Homo sapiens), sequence (P30968 whole entry, looked up): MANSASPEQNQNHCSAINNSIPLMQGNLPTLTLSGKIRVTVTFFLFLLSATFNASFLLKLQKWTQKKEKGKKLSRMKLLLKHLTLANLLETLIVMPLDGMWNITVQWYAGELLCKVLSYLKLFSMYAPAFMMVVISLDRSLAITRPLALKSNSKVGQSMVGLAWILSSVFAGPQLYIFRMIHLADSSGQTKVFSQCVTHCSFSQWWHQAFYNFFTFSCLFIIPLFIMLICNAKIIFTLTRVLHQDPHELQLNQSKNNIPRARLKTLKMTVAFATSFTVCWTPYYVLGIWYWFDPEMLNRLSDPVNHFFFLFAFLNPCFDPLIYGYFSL
D(2) dopamine receptor (Homo sapiens), sequence (P14416 whole entry, looked up): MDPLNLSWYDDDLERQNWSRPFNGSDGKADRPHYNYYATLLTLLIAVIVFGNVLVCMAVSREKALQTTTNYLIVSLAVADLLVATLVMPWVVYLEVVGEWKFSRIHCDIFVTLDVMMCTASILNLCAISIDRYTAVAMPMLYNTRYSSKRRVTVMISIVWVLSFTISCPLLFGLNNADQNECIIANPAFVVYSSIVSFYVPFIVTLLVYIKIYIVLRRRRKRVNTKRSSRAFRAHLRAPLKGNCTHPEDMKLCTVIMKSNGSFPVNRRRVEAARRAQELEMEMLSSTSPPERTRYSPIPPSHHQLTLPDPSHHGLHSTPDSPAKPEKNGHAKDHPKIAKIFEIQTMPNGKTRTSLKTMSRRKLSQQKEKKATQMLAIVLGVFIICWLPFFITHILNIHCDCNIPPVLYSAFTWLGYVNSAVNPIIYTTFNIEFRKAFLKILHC
KiSS-1 receptor (Homo sapiens), sequence (Q969F8 whole entry, looked up): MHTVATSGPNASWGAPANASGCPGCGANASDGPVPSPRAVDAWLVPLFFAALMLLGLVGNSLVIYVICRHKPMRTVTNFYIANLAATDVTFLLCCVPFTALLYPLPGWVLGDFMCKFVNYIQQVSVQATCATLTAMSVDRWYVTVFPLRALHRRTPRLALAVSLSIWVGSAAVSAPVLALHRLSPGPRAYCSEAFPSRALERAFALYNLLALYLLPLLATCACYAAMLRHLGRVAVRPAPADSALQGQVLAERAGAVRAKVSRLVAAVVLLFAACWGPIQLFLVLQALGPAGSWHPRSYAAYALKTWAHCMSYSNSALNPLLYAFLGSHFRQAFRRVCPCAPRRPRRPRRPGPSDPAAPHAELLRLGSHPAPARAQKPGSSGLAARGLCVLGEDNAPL
Beta-2 adrenergic receptor (Homo sapiens), sequence (P07550 whole entry, looked up): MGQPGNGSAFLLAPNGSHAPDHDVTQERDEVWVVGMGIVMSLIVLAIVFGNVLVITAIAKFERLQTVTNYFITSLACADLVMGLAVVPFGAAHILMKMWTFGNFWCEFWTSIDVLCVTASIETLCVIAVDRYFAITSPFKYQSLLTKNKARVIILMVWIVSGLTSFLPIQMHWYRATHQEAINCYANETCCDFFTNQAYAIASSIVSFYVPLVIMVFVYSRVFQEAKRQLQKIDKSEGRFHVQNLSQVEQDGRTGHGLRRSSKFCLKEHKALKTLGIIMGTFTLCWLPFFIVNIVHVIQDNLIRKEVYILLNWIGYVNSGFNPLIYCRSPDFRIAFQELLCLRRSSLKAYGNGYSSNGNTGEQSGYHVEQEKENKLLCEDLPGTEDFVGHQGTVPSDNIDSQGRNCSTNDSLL
Muscarinic acetylcholine receptor M1 (Homo sapiens), sequence (P11229 whole entry, looked up): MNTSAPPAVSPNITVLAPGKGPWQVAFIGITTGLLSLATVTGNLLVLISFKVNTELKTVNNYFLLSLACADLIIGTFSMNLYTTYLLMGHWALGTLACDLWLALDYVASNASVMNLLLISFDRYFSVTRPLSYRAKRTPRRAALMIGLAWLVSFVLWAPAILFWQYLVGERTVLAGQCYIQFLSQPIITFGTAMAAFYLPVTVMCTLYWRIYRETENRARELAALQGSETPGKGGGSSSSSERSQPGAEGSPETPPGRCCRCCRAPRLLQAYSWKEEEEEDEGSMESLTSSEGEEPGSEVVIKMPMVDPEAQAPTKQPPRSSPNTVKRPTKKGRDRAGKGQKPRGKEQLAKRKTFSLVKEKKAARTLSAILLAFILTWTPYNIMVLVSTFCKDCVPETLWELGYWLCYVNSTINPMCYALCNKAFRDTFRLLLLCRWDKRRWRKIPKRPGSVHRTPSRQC

Row | Structure (SMILES) | Potency [1] | Potency [2] | Potency [3] | Potency [4] | Potency [5] | Potency [6] | Potency [7] | Potency [8] | Potency [9] | Potency [10] | Potency [11] | Potency [12] | Potency [13] | Potency [14] | Potency [15] | Potency [16] | Potency [17] | Potency [18] | Potency [19] | Potency [20]
1 | CCCCCC[n+]1ccccc1 | inactive | 69.2 µM (active) and 69 µM (active) and inactive | inactive | inactive | inactive | 11.6 µM (active) and 9.19 µM (active) and inactive | inactive | inactive | inactive | inactive | inactive | inactive | inactive | inactive |  |  |  |  |  | 
2 | CNC(=O)NC(O)C(Cl)(Cl)Cl (configuration not stated) | inactive | inactive | inactive | inactive |  | inactive | inactive | inactive | inactive | inactive | inactive | inactive | inactive |  | inactive | inactive | inactive | inactive | inactive | inactive
3 | C[N+](C)(C)Cc1ccccc1 | inactive | inactive | inactive | inactive | inactive | inactive | inactive | 3.07 µM (active) and 5.49 µM (active) | inactive | inactive | inactive |  | inactive |  |  |  |  | inactive | inactive | 
4 | Nc1ccncc1 | inactive | inactive | inactive | inactive |  | inactive | inactive | inactive | inactive | inactive | inactive |  | inactive | inactive | inactive | inactive | inactive | inactive | inactive | inactive
5 | Cc1cc(C)cc(C)c1 | inactive | inactive | inactive | inactive | inactive |  | inactive | inactive | inactive | inactive | inactive |  | inactive | inactive |  | inactive |  | inactive | inactive | inactive
6 | Nc1nc(=S)[nH][nH]1 | inactive | inactive | inactive | inactive | inactive |  | inactive | inactive | inactive | inactive | inactive | inactive | inactive | inactive |  | inactive | inactive | inactive | inactive | inactive
7 | O=C(O)c1ccc(=O)[nH]c1 | inactive | inactive | inactive | inactive |  | inactive | inactive | inactive | inactive | inactive | inactive | inactive | inactive | inactive | inactive | inactive | inactive | inactive | inactive | inactive
